Results filed as inconclusive are left out. Entries that show only a call come without a potency. Calls of active or inactive are those of the source. Calls come from the whole dose curve; as a rule, active = well fitted inhibition curve with a large enough effect in the signal ratio in the repeat runs, with a control signal flat; inconclusive = weak or mixed curves, or effect the other way; inactive = flat fitted curve, though single readings scatter; the % refers to the signal ratio.
Potency is the fitted concentration of half-maximal effect.

For this assay, the target named is D(2) dopamine receptor (Homo sapiens) (UniProt P14416). In words: Dopamine D2 receptor (DRD2) small molecule antagonists, cell-based qHTS assay (AID 1963595). To be noted: HEK293-DRD2 cAMP HTRF antagonist mode; series mostly up to 92.4 µM. An excerpt: National Center for Advancing Translational Sciences [NCATS]
Chain of D(2) dopamine receptor (Homo sapiens) (P14416 whole entry, looked up): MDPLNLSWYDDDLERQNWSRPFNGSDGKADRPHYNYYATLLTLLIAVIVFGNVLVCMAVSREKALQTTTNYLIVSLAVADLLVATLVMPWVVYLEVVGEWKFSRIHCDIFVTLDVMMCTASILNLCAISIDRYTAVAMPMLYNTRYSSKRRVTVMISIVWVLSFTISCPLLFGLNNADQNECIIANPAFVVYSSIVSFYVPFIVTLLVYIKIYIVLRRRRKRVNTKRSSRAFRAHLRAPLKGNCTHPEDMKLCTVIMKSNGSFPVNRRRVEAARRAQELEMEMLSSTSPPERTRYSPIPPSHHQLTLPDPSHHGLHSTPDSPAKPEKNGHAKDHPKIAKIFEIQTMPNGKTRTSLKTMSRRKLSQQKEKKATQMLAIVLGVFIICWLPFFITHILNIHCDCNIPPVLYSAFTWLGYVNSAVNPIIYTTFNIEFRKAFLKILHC
Division of Preclinical Innovation [DPI]
U.S. Environmental Protection Agency [EPA]
National Institutes of Environmental Health Sciences [NIEHS]
National Toxicology Program [NTP]
U.S. Food and Drug Administration [FDA]
DRD2 is the D2 subtype of the dopamine receptor, which is coupled to Gi subtype of G protein-coupled receptor. This G protein-coupled receptor inhibits adenylyl cyclase activity. The DRD2-HEK293 cell line stably expressing D2 dopamine receptor can be used for screening agonists and antagonists of interactions between D2 and its ligands. The Hek293-DRD2 cAMP assay is based on HTRF technology. It measures changes of cAMP accumulation in response to Gi coupled GPCR activation or inhibition.
Tox21 Assay Protocol Summary:
DRD2-Hek293 cells were dispensed at 600 cells/3uL/well in 1536-well white plates using a Multidrop Dispenser. After the assay plates were incubated at a 37 C/5% CO2 incubator for 24 h, 1 uL of Ro20-1724 at final concentration of 0.1 mM was transferred to the assay plate by a Flying Reagent Dispenser. Following Ro20-1724 addition, 23 nL of compound dissolved in DMSO, positive controls or DMSO only was added to the assay plates via Wako pintool station. The assay plates were incubated at room temperature for 10 min. Next, 1 uL of mixture of NKH477 (final concentration at 200 nM) and quinpirole (final concentration at 12 nM) was added into the plates. After the assay plates were incubated at room temperature for an additional 30 min, 2.5 ul/well of cAMP-d2 and 2.5 ul/well of anti-cAMP-cryptate were added respectively into the assay plates using a Flying Reagent Dispenser. The plates were incubated at room temperature for 1 h. The fluorescence intensity in the plates was measured at 340 nm excitation and 665 & 620 nm emission by an Envision plate reader.
(Quantitative high-throughput screening tests each substance at several concentrations.)
Turning to `O=C(N[C@@H](c1ccccc1)[C@@H]1CCCCN1)c1cccc(C(F)(F)F)c1Cl`, the Potency entry was “inactive”.
For `CN1[C@@H]2CC[C@H]1CC(OC(=O)C(CO)c1ccccc1)C2` (stereo not given in full) the value was “inactive”; for `CCSCC`, “inactive”; for `COc1ccccc1N1CCN(CC(O)COc2cccc3ccccc23)CC1` (stereo not given), 33.5 µM (active).
Consider `CCOc1ccc(O)cc1`, for which the Potency result is “inactive”.
For `OCCCCCO` the value was “inactive”.
With `CCO[Si](CCC1CCC2OC2C1)(OCC)OCC` (stereo not given), the Potency entry is “inactive”.
For the compound `C=CC(C)(CCC=C(C)C)OC(=O)CC(C)C` (stereo not given), the Potency result was “inactive”.
Take `CCCCCCOC(=O)CCCCCCCC(=O)OCCCCCC`: the Potency entry was “inactive”.
For `CCO[Si](CC(C)C)(OCC)OCC` the value was “inactive”; for `CCCC(=O)OCCc1ccccc1`, “inactive”; for `CC[C@@]1(c2ccccc2)NC(=O)N(C)C1=O`, “inactive”.
Turning to `N#CCCOCCC#N`, the Potency result is “inactive”.
In the case of `O[Si](c1ccccc1)(c1ccccc1)c1ccccc1`, the Potency result was “inactive”.
In the case of `CCn1ccc(NS(=O)(=O)c2ccc(N)cc2)nc1=O` it was “inactive”; in that of `CCC[C@@H]1C[C@@H](C(=O)N[C@@H]([C@H]2O[C@H](SC)[C@H](O)[C@@H](O)[C@H]2O)[C@@H](C)O)N(C)C1`, “inactive”.
For `Cc1ccc(Cl)c(Nc2ccccc2C(=O)O)c1Cl`, the Potency result was “inactive”.
For `CCC(=O)Oc1ccc(/C(CC)=C(\CC)c2ccc(OC(=O)CC)cc2)cc1` the value was “inactive”; for `CCCCCCCC/C=C\CCCCCCCC(=O)OCCO`, “inactive”; for `COc1nccnc1NS(=O)(=O)c1ccc(N)cc1`, “inactive”.
On to `O=S(c1cc(Cl)cc(Cl)c1O)c1cc(Cl)cc(Cl)c1O`, for which the Potency entry was “inactive”.
Turning to `C=CCOC(=O)CCC1CCCCC1`, the Potency result was “inactive”.
With `CC(C)c1cccc(C(C)C)c1NC(=O)NS(=O)(=O)c1cc(C(C)(C)O)co1`, the Potency entry was “inactive”.
Turning to `NC(N)=N/N=C/c1c(Cl)cccc1Cl`, the Potency result was “inactive”.
With `C[Si](C)(C)C`, the Potency result was “inactive”.
In the case of `CN1CCN(C)CC1` it was “inactive”; in that of `COC(=O)C1=C(C)NC(C)=C(C(=O)OCCc2ccc(N3CCN(C(c4ccccc4)c4ccccc4)CC3)cc2)C1c1cccc([N+](=O)[O-])c1` (stereo not given), “inactive”; in that of `CC1(C)CCC(C)(C)c2cc(C(=O)Nc3ccc(C(=O)O)cc3)ccc21`, “inactive”.
Take `CC(=O)OC(C)C[N+](C)(C)C` (stereo not given): the Potency entry was “inactive”.
For `CCCCc1cc2ccccc2c(OCCN(C)C)n1`, the Potency result was “inactive”.
For `C=CCOCC(O)CCl` (stereo not given) the value was “inactive”; for `CCOC(=O)c1ccc(C2CCC(NC[C@H](O)COc3ccc(O)c(NS(C)(=O)=O)c3)CC2)cc1` (stereo not given in full), “inactive”; for `C=Cc1ccc(C=C)cc1`, “inactive”.
For `OC(CN1CCC(Cc2ccc(F)cc2)CC1)c1ccc(Cl)cc1` (stereo not given), the Potency result was “inactive”.
Consider `CCCCCCCC/C=C\CCCCCCCC(=O)N(CCO)CCO`, for which the Potency entry was “inactive”.
In the case of `Cc1nc2ccc(CN(C)c3ccc(C(=O)N[C@@H](CCC(=O)O)C(=O)O)s3)cc2c(=O)[nH]1` it was “inactive”; in that of `CC(C)=CCOc1ccc(/C=C/C(=O)c2ccc(OCC=C(C)C)cc2OCC(=O)O)cc1`, “inactive”.
Regarding `Cc1cc(C)c(N)cc1C`, the Potency result is “inactive”.
In the case of `CSc1c(Cl)c(Cl)c(Cl)c(Cl)c1Cl` it was “inactive”.
In the case of `O=C(O)C1(C(=O)Nc2ccc(Cl)cc2Cl)CC1` it was “inactive”.

For the origin of these results see PubChem BioAssay (Tox21).
